According to PubChem BioAssay AID602329 (Broad Institute, 2012):
About 510 (0.14%) of roughly 360,000 compounds were called active. The sample holds actives, similar compounds and a random draw of the others, so the mix is not that of the screen. Values without a mark were called inactive.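 How the source made its calls: active means mean normalized replicate activity at least 40 and at least half of replicates scoring 40 or more; inconclusive means only one of the two criteria met; inactive means mean below 40 and under half of replicates reaching 40.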

Molecular target: DNA repair and recombination protein RAD54-like (Homo sapiens) (UniProt Q92698)
Sequence (Q92698 whole entry, looked up): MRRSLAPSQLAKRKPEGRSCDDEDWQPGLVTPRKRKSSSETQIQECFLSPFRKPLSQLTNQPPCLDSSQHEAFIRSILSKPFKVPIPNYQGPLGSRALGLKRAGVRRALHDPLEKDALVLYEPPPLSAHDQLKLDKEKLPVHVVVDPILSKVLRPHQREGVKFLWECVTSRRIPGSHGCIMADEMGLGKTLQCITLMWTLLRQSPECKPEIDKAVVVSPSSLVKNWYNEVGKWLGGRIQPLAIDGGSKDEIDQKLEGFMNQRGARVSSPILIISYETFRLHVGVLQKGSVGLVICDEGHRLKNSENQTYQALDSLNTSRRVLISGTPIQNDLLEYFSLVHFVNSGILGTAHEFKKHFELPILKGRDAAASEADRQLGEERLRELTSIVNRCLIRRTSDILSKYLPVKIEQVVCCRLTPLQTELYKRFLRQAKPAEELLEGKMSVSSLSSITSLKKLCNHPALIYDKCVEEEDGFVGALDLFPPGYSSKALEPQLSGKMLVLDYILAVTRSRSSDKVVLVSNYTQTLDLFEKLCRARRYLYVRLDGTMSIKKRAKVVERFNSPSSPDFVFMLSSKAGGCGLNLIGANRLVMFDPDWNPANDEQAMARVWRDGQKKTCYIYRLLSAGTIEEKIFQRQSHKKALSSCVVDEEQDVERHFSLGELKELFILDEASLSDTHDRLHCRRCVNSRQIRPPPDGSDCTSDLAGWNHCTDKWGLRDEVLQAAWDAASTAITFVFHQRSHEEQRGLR
Test: inhibitors of human RAD54 branch migration, primary screen, biochemical, fluorescence, single point (AID 602329);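 further: 0% = median of neutral control wells and 100% = median of positive control wells; inhibitors cause a drop in the FAM fluorescence signal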
Conditions: RAD54 Holliday junction branch migration, FAM/BHQ fluorescence; at 10.4 µM; stronger effect = higher value

SMILES | inhibition
O=C(Nc1ccc(F)cc1)N1CCCCN2[C@H](CO)[C@H](c3ccc(-c4ccncc4)cc3)[C@@H]2C1 | -8.07%
CO[C@@H]1CN(C)C(=O)c2ccc(NC(=O)C3CCCC3)cc2OC[C@H](C)NC[C@@H]1C | 4.25%
Cc1cc(C(=O)Nc2cccc3c2O[C@@H](CN(C)C(=O)Nc2ccc4c(c2)OCO4)[C@H](C)CN([C@@H](C)CO)C3=O)n(C)n1 | 14.9%
CC(C)NC(=O)Nc1ccc2c(c1)C(=O)N([C@@H](C)CO)C[C@@H](C)[C@H](CN(C)Cc1ccc(-c3ccccc3)cc1)O2 | 20.7%
C[C@@H]1CN([C@@H](C)CO)C(=O)c2cc(NS(=O)(=O)c3ccccc3)ccc2O[C@@H](C)CCCCO[C@H]1CN(C)C(=O)C1CCCCC1 | -16.2%
Cc1ccc(S(=O)(=O)Nc2ccc3c(c2)C(=O)N([C@H](C)CO)C[C@H](C)[C@@H](CN(C)S(=O)(=O)c2cn(C)cn2)OCCCC[C@H](C)O3)cc1 | 1.15%
Cc1noc(C)c1NC(=O)Nc1cccc2c1O[C@@H](CN(C)Cc1ccc(C(F)(F)F)cc1)[C@@H](C)CN([C@@H](C)CO)C2=O | 3.12%
C[C@@H]1CN([C@@H](C)CO)C(=O)c2cc(NC(=O)Nc3ccc(C(F)(F)F)cc3)ccc2O[C@@H](C)CCCCO[C@H]1CN(C)C(=O)c1ccccc1 | -3.03%
C[C@@H](NC(=O)C[C@H]1CC[C@H](NS(=O)(=O)c2cccc(F)c2)[C@H](CO)O1)c1ccccc1 | 0.335%
Cc1noc(C)c1NC(=O)Nc1ccc2c(c1)C(=O)N([C@H](C)CO)C[C@@H](C)[C@@H](CN(C)C(=O)NC(C)C)O2 | 8.07%
C[C@@H]1CN([C@H](C)CO)C(=O)c2cccc(NS(=O)(=O)c3ccc(F)cc3)c2O[C@@H]1CN(C)S(=O)(=O)c1ccccc1 | 2.48%
CCN(CC)CCNc1ccc(Cl)cc1[N+](=O)[O-] | 7.16%
COc1cccc(NC(=O)C[C@@H]2CC[C@H]3[C@@H](COc4ccc(NC(=O)C5CCOCC5)cc4C(=O)N3C)O2)c1 | -1.97%
O=C(Nc1cc(F)ccc1F)N1C[C@H]2[C@@H](c3ccccc31)[C@@H](CO)N2C(=O)c1ccccc1 | 8.71%
CCN1CCN(CCNC(=O)c2ccc3c(c2)NC(=O)/C(=C\c2ccc(OC)c(OC)c2)S3)CC1 | 72.7% (active)
Cc1ccc(S(=O)(=O)N(C)C[C@H]2OCCCC[C@H](C)Oc3ccc(NS(=O)(=O)c4c(C)noc4C)cc3C(=O)N([C@H](C)CO)C[C@@H]2C)cc1 | 3.91%
O=C(C[C@@H]1C=C[C@@H](NC(=O)c2cccnc2)[C@H](CO)O1)NCCN1CCCCC1 | 0.617%
C[C@@H]1CN([C@@H](C)CO)C(=O)c2cc(C#Cc3ccncc3)cnc2O[C@@H]1CN(C)C(=O)CN(C)C | 0.163%
O=C1c2ccccc2C(=O)c2c1cccc2N1CCN(CCO)CC1 | 84.2% (active)
C[C@H]1CN([C@@H](C)CO)C(=O)c2cc(NC(=O)C3CC3)ccc2O[C@@H]1CN(C)S(=O)(=O)c1cn(C)cn1 | -0.446%

SMILES | inhibition
CC(C)NC(=O)N(C)C[C@H]1OCCCC[C@H](C)Oc2ccc(NC(=O)Nc3ccc4c(c3)OCO4)cc2C(=O)N([C@H](C)CO)C[C@@H]1C | -0.838%
CCCNC(=O)C[C@@H]1CC[C@@H]2[C@H](COc3ccc(NC(=O)c4cc(F)cc(F)c4)cc3C(=O)N2C)O1 | 1.51%
C[C@@H]1CCCCO[C@@H](CN(C)C(=O)NC2CCCCC2)[C@H](C)CN([C@H](C)CO)C(=O)c2cc(NC(=O)c3ccccc3)ccc2O1 | -0.448%
C[C@@H](O)C#Cc1ccc([C@H]2[C@H](CO)N3CCCCN(C(=O)c4ccc5c(c4)OCO5)C[C@@H]23)cc1 | 1.48%
C[C@H](CO)N1C[C@H](C)[C@H](CN(C)C(=O)Nc2ccccc2)Oc2c(NC(=O)Nc3ccc(C(F)(F)F)cc3)cccc2C1=O | 0.373%
COc1ccc(CCn2c(=N)c(C(=O)NCC3CCCO3)cc3c(=O)n4cccc(C)c4nc32)cc1OC (centres undefined) | 52.7% (active)
O=C(C[C@@H]1C[C@@H]2c3cc(NC(=O)Cc4ccncc4)ccc3O[C@@H]2[C@H](CO)O1)NCc1cccc(F)c1 | -0.719%
C[C@H]1CN([C@@H](C)CO)C(=O)c2cc(C#CCN(C)C)cnc2O[C@H]1CN(C)C(=O)Cc1ccccc1 | 3.35%
CN1CCN(C(=O)C[C@H]2C[C@H]3c4cc(NC(=O)C5CCC5)ccc4O[C@H]3[C@H](CO)O2)CC1 | 6.76%
C[C@@H]1CN([C@@H](C)CO)C(=O)c2ccccc2-c2ccccc2CO[C@H]1CN(C)C(=O)Nc1ccccc1 | 2.07%
COc1ccc(S(=O)(=O)Nc2ccc3c(c2)CC(=O)N([C@H](C)CO)C[C@@H](C)[C@@H](CN(C)S(=O)(=O)c2ccc(F)cc2)O3)cc1 | -1.32%
O=C1CCN(CCCc2ccccc2)CCN1CCO | -1.44%
C[C@@H]1CCCCO[C@@H](CN(C)C(=O)c2ccccc2)[C@@H](C)CN([C@@H](C)CO)C(=O)c2cc(NS(=O)(=O)c3ccccc3)ccc2O1 | -0.712%
CCn1c(=N)c(C(=O)NCCCOC)cc2c(=O)n3cccc(C)c3nc21 | 50.9% (active)
COc1ccccc1NC(=O)N1[C@H](C#N)[C@H](c2ccccc2)[C@H]1CO | 10.5%
COc1cccc(NC(=O)N2C[C@@H](O)COC[C@@H]3O[C@@H](CC(=O)NC4CCC4)CC[C@H]32)c1 | -4.41%
COc1ccc(C(=O)Nc2ccc3c(c2)OC[C@H](C)N(C(C)=O)C[C@@H](C)[C@H](OC)CN(C)C3=O)cc1 | -4.9%
CO[C@H]1CN(C)C(=O)c2ccc(NC(=O)c3cc(C)on3)cc2OC[C@H](C)N(C)C[C@H]1C | -1.45%
CC(=O)N1[C@H](CO)[C@@H](c2ccccc2)[C@@H]1CN(CC(C)C)C(=O)c1ccccn1 | -0.684%
